# VACV E9 pol inh – blocks vaccinia virus processive DNA synthesis; normalized absorbance, % (concentration not given with the values); AID 493162; 0.94% of 46,000 active; in vitro processive DNA synthesis, absorbance read-out; active compounds read low; in the data active = normalized absorbance mostly below about 85%, no sharp cut-off; inactive = mostly above about 86%
# A number is an active result; . = inactive; ! = a repeat was not active. This is one part of a sample in which hits are shown more often than they occur.
SMILES,VACV E9 pol inh
O=C(O)CCCC(=O)Nc1ccc(-c2nc3ccccc3[nH]2)cc1,60
CCN1CCN(c2ccc(Nc3ccnc4cc5ccccc5cc34)cc2)CC1,14
Cc1cc(O)c(CN2CCN(C)CC2)c2oc(=O)c3ccccc3c12,81
O=C(O)/C=C/c1ccc(Br)o1,72
Cc1ccc(N(C(=O)c2ccccn2)C2(C(=O)Nc3c(C)cccc3C)CCCCC2)cc1,.
COC(=O)CSC1=C(C#N)C(=O)NC(/C=C/c2ccccc2)S1 (stereo not drawn),.
COc1ccc2cc3cc(C(=O)NCCN4CCN(c5ccccc5F)CC4)sc3nc2c1,.
Cc1ccc2oc(=O)c3cc(C(=O)Nc4ccc5c(C)cc(=O)oc5c4)sc3c2c1,.
O=C(Nc1ccccc1NC(=O)c1ccc(Br)o1)c1ccc(Br)o1,.
COc1ccc(NC(C)=O)cc1C,.
C=C1c2c(Cl)ccc(O)c2C(O)=C2C(=O)[C@]3(O)C(O)=C(C(N)=O)C(=O)[C@@H](N(C)C)[C@@H]3[C@@H](O)[C@H]12,.
O=C(O)C(c1ccccc1)c1cn2cc(Cl)ccc2n1 (stereo not drawn),.
Cc1cc(O)cc2oc(C(F)(F)F)c(Oc3ccccc3)c(=O)c12,.
COC(CNS(=O)(=O)c1cccc2cccnc12)OC,.
O=C(Nc1nc2ccccc2s1)c1ccccc1,.
CCC(=O)O[C@H]1[C@H](O[C@@H]2[C@@H](C)[C@H](O[C@H]3C[C@@](C)(OC)[C@@H](O)[C@H](C)O3)[C@@H](C)C(=O)O[C@H](CC)[C@@](C)(O)[C@H](O)[C@@H](C)C(=O)[C@H](C)C[C@@]2(C)O)O[C@H](C)C[C@@H]1N(C)C,.
O=C(CCC1CC(=O)Nc2ccccc21)NCc1ccccc1 (stereo not drawn),.
COc1ccc(Nc2cc(C(=O)NCCc3ccccc3)c3ccccc3n2)cc1,.
O=C1c2ccccc2C(=O)N1c1nccs1,.
Cc1ccc2c(c1)N(C(=O)N1CCC(C(=O)O)CC1)CC(C)O2 (stereo not drawn),.
CN1/C(=C/c2cccc[n+]2C)C=Cc2ccccc21,.
OC(COc1ccccc1Br)CN1CCNCC1 (stereo not drawn),.
Fc1ccc(C=Nc2cc(Cl)cc(Cl)c2)cc1F,.
CCN1CCCC1CNC(=O)c1cc2c(s1)-c1ccccc1SC2 (stereo not drawn),73
N#Cc1c(N)nc(SCc2ccccc2)c(C#N)c1-c1ccccc1,83
SMILES,VACV E9 pol inh
COc1ccc2c(c1OC)C(=O)OC2[C@H]1c2c(cc3c(c2OC)OCO3)CCN1C (stereo partly drawn),.
CSc1nc(N)nc2sc(C(=O)C34CC5CC(CC(C5)C3)C4)c(N)c12,.
O=C(c1cc(-c2ccc(F)cc2)n[nH]1)N1CCN(c2cccc(Cl)c2)CC1,.
O=C(Nc1nc2sc3c(c2c(=O)s1)CCCC3)c1ccccc1,.
CC(Oc1ccc(Cl)cc1Cl)C(=O)Nc1nncs1 (stereo not drawn),.
Cc1ccc(NC(=O)Cc2c[nH]c3ccccc23)cc1,.
O=C(/C=C/c1cn(-c2ccccc2)nc1-c1ccc(F)cc1)NCc1ccccn1,.
CCCNC(=O)c1ccc2ccccc2c1,.
CCOc1ccccc1N(C)C(=O)COc1cc(=O)n(C)c2ccccc12,.
CCn1c(NCc2ccccn2)nc2ccccc21,.
O=C(/C=C/C(=O)c1ccc2ccccc2c1)c1ccccc1,.
CC(C)Cn1c2ccccc2c2nc3ccccc3nc21,.
CCN1CCN(c2ccc(NC(=O)c3cccc(Br)c3)cc2)CC1,.
N#CSCC(=O)c1cccs1,61
Cc1ccc(/C=C2/SC(=Nc3ccc(O)cc3)NC2=O)o1,.
COc1ccc2c(c1)[C@@]1(C)CCC[C@](C)(CO)C1CC2 (stereo partly drawn),.
CC(C)(CN1CCCCCC1)NS(=O)(=O)c1ccccc1,.
Cc1cc(C)nc(NC(N)=NCCc2c[nH]c3ccccc23)n1,85
COc1ccc(/C=C2N=C(/C=C/c3ccc(C)cc3)OC\2=O)cc1OC(C)=O,.
O=C(Nc1nc2c(Cl)cccc2s1)C1CC1,.
CCCCC1CCC(c2ccc(C(=O)O)cc2)CC1 (stereo not drawn),51
CCOc1ccc(N=c2scc(-c3ccc(Cl)s3)n2C)cc1,.
Cc1ccccc1C1C2=C(Nc3c1c(=O)n(C)c(=O)n3C)c1ccccc1C2=O (stereo not drawn),.
Cc1ccsc1C(=O)OCC(=O)N1CCC(Cc2ccccc2)CC1,.
Cc1nc2ccccc2cc1C(=O)NCc1ccccn1,.
C(=NCc1cccnc1)c1c2ccccc2cc2ccccc12,42
CCSC1=C(C#N)C(=O)NC(CO)S1 (stereo not drawn),.

# Source: PubChem BioAssay
